PubChem BioAssay (Tox21)
A number with no mark means an inactive call. Inconclusive results are not listed. Activity calls are given as the source filed them. The call rests on the fitted dose curve; in most records, active means well fitted curve in the direction sought with a large enough effect in the repeat runs; inconclusive means weak or mixed curves; inactive means no such curve, though single readings can be large; an effect the other way counts as inactive or inconclusive.

Experiment: Caspase-3/7 induction in CHO-K1 cells by small molecules, qHTS assay (AID 1346980); further: nearly all actives have a fitted effect of over 15% in size
Settings: CHO-K1 caspase-3/7 induction, Caspase-Glo luminescence, 17 h; series mostly up to 92.4 µM; caspase-3/7 activation: at the top concentration
How it was run: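 Wild-type CHO-K1 cells exposed to compounds for 17hr at 37 C, 5% CO2. Caspase-3/7 activity then measured by Caspase-Glo 3/7 luminescence after 30min at room temperature.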
On the % scale 0 is the no-effect control and ±100 the full control effect.

Compound | caspase-3/7 activation | Potency
CCCCCC[N+](=O)[O-] | -1.02% | –
OCCCBr | 0.533% | –
CCOc1nc(F)cc2nc(S(=O)(=O)Nc3c(Cl)cccc3Cl)nn12 | 0.741% | –
Cl/C=C\Cl | 0.93% | –
C=CC(=O)OCCCCO | -2.26% | –
C[C@@H]1CC[C@H]2[C@@H](C)C(=O)O[C@@H]3O[C@@]4(C)CC[C@@H]1[C@]32OO4 | -0.0405% [at 42.5 µM] | –
O=C(N[C@H](c1ccccc1)[C@@H]1CN2CCC1CC2)c1c(Cl)ccc(C(F)(F)F)c1Cl | 0.385% | –
CCOP(=O)(OCC)Oc1ccc([N+](=O)[O-])cc1 | – | inactive
S=C=NCc1ccccc1 | 0.128% | –
CCn1cc[n+](C)c1 | – | inactive
NCCCNCCCN | 0.32% | –
O=C(Nc1ccccc1)Nc1ccnc(Cl)c1 | -4.72% | –
C=CC(=O)OCC(C)C | -0.424% | –
N#Cc1cc(I)c(O)c(I)c1 | -3.4% | –
CC(C)(CCl)C(=O)Cl | 0.033% | –
C=CC(=O)OC | 0.0396% | –

Experiment: Caspase-3/7 induction in HepG2 cells by small molecules, qHTS cell viability counter screen (AID 1346981); further: nearly all actives have a fitted effect of over 30% in size; further: potency means the concentration at half of the fitted maximal effect
Settings: CellTiter-Fluor fluorescence, 17 h; series mostly up to 92.4 µM; activity change, negative = cytotoxicity: at the top concentration
How it was run: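 Wild-type HepG2 cells, 2,000/well, settled 5 hr at 37 C, 5% CO2 before compound addition. Viability read by CellTiter-Fluor fluorescence, reagent added after 16 hr compound exposure, then 1 hr at 37C, in the same wells as the caspase read.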

Compound | activity change, negative = cytotoxicity | Potency
Cc1ccc2ccccc2c1 | 0.521% | –
C=CCOC(C)=O | 1.75% | –
O=C1NCN(c2ccccc2)C12CCN(CCCOc1ccc(F)cc1)CC2 | – | 7.5 µM (active)
CCCCCC[N+](=O)[O-] | -16.5% | –
Cl/C=C\C[N+]12CN3CN(CN(C3)C1)C2 | 15.2% | –
CN1C(=O)NC(=O)C(C)(C2=CCCCC2)C1=O (stereo not drawn) | 1.17% [at 42.5 µM] | –
C[C@@H]1CC[C@H]2[C@@H](C)C(=O)O[C@@H]3O[C@@]4(C)CC[C@@H]1[C@]32OO4 | -0.575% [at 42.5 µM] | –
O=C(NC(=O)c1c(F)cccc1F)Nc1ccc(OC(F)(F)C(F)OC(F)(F)F)c(Cl)c1 (stereo not drawn) | 4.36% [at 42.5 µM] | –
COC(=O)c1cncn1C(C)c1ccccc1 (stereo not drawn) | -1.3% [at 42.5 µM] | –
O=C(N[C@H](c1ccccc1)[C@@H]1CN2CCC1CC2)c1c(Cl)ccc(C(F)(F)F)c1Cl | – | 55.3 µM (active)
O=NN1CCCCCC1 | 5.02% | –
CCOP(=O)(OCC)Oc1ccc([N+](=O)[O-])cc1 | – | inactive
CCCCCCCCOC(=O)c1ccc(C(=O)OCCCCCCCC)c(C(=O)OCCCCCCCC)c1 | 0.0782% | –
II | -1.01% | –
CCn1cc[n+](C)c1 | – | inactive
CCOP(O)OCC | -0.377% | –
CCBr | -8.02% | –
Cc1c(F)c(F)c(COC(=O)C2C(/C=C(\Cl)C(F)(F)F)C2(C)C)c(F)c1F (stereo not drawn) | 7.49% | –
NCCCNCCCN | -9.73% | –
CC(C)(C)C(O)C(Oc1ccc(Cl)cc1)n1cncn1 (stereo not drawn) | 0.66% | –
c1ccc(CN2CCNCC2)cc1 | -0.582% [at 240 µM] | –
CC/C(=N\OC/C=C/Cl)C1=C(O)CC(C2CCOCC2)CC1=O (stereo not drawn) | -2.02% | –
CC(C)(CCl)C(=O)Cl | 9.33% | –
C=CC(=O)OC | -7.23% | –
Cc1ccccc1CCl | 6.21% | –
C=CC[C@]1(O)CC[C@H]2[C@@H]3CCC4=CC(=O)CCC4=C3C=C[C@@]21C | -5.48% [at 42.5 µM] | –
O=C(NCc1cccnc1)Nc1ccc([N+](=O)[O-])cc1 | -1.31% | –
